# This is part of a sample that, as a whole, favours compounds with a hit. Of some 83,000 tested, about 20% had one in any assay.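 The endpoint reported here, percent growth, reads 100 for growth as untreated, 0 for no net growth and -100 for all cells dead.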 Active and inactive are the calls of the source. How the source made its calls: active means growth percent below 10; inactive means the rest.
# Tested on: HL-60(TB) leukemia
# Assay: NCI-60 one-dose screen, 48 h (100 = growth as untreated, 0 = no growth, -100 = all killed)
# Details: 10 µM unless noted
row,SMILES,growth
1,O=C(Cn1cc[n+](CC(=O)c2ccc(-c3ccccc3)cc2)c1)Nc1cccc2cccnc12,14.5% (inactive)
2,NS(=O)(=O)c1ccc(Nc2nc(N/N=C/c3ccccn3)nc(Nc3ccccc3)n2)cc1,2.68% (active)
3,N/C(=N\C(N)=N\c1nc2ccccc2s1)c1cccc(F)c1,83% [5 µM] (inactive)
4,COc1cc2cc(Oc3ccc(NC(=O)Nc4cccc(C(F)(F)F)c4)cc3)c(C)nc2cc1OCCN(C)C,133% (inactive)
5,CCOc1c(C#N)c(Nc2ccc(S(N)(=O)=O)cc2)c(C#N)c2nnc(C)n12,114% (inactive)
6,CCN1CCN(Cc2cn(-c3ccc(S(N)(=O)=O)cc3)nn2)CC1,110% (inactive)
7,CC1OC(O[C@@H]2[C@H](O)C(CO)OC(O[C@H]3COC(O[C@H]4CC[C@]5(C)[C@H]6CC[C@]78OC[C@@]9(CC[C@](C)(C=O)C[C@H]97)C(=O)C[C@@]8(C)[C@]6(C)CC[C@H]5C4(C)C)[C@@H](O)[C@@H]3O)[C@H]2OC2OC[C@@H](O)[C@@H](O)[C@@H]2O)[C@@H](O)[C@@H](O)[C@H]1O (stereo not given in full),101% (inactive)
8,Cc1ccc(CSc2nc(-c3ccc(Cl)cc3)c(C#N)c(N3CCOCC3)n2)cc1,98.2% (inactive)
9,C/C(=N/NC(N)=S)c1ccc(Nc2nc(SCC(C)C)nc(-c3ccc(F)cc3)c2C#N)cc1,73.9% (inactive)
10,COc1ccc(-c2cc(-c3cccc4ccccc34)n3c(n2)nc2ccccc23)cc1OC,-7.71% (active)
11,N#Cc1c(-c2ccc(Cl)cc2)nc(SCc2ccc([N+](=O)[O-])cc2)nc1N1CCNCC1,-53.3% (active)
12,IP(CCCCCCCCCCSc1n(Cc2ccc3ccccc3c2)c(-c2ccccc2)c(-c2ccccc2)[n+]1Cc1ccc2ccccc2c1)(c1ccccc1)(c1ccccc1)c1ccccc1,-62.5% (active)
13,O=C1Nc2ccccc2Oc2ccc(S(=O)(=O)CC3CO3)cc21 (stereo not given),0.252% (active)
14,CCCCCCCCNC(=O)c1ccc(Cn2c(CCCC)nc3c(N)nc4ccccc4c32)cc1,-57.6% (active)
15,NC1[C@H]2CN(c3cnc(C(=O)Nc4cc(F)cc5cccnc45)cn3)C[C@@H]12 (stereo not given in full),11.5% (inactive)
16,Cc1cccc2sc(/N=C(\N)C(Cl)(Cl)Cl)nc12,103% (inactive)
17,COc1cc(OC)c(/C=C/S(=O)(=O)Cc2ccc(OC)c(NCC(=O)NO)c2)c(OC)c1,-13.5% (active)
18,C/C(=C(/c1ccc(Cl)cc1)c1ccc(OCCN)cc1)c1ccc(C)cc1,102% (inactive)
19,CN1CCN(c2ccc(Nc3nc(NCCCNS(=O)(=O)c4ccc(Cl)cc4)c4sccc4n3)cc2)CC1,-43.7% (active)
20,CC(C)(C)c1cc(NC(=O)Nc2ccc(-c3cn4c5c(sc4n3)CCc3cn(CCCN4CCCCC4)cc3-5)cc2)no1,-18.9% (active)

row,SMILES,growth
1,CCOC(=O)c1c(Nc2ccccc2)nn2c(N)c(C#N)c(-c3ccc(Cl)cc3)nc12,102% (inactive)
2,NS(=O)(=O)c1ccc(Nc2nc(N/N=C/CCc3ccccc3)nc(Nc3ccccc3)n2)cc1,107% (inactive)
3,COc1ccc(C2CC(c3cccc(OCCCCOc4cccc(C5=NOC(c6ccc(OC)cc6)C5)c4)c3)=NO2)cc1 (stereo not given),89.6% (inactive)
4,CS(=O)(=O)c1ccc(-n2cc(/C=C/C(=O)c3ccc(NC(=O)CO[N+](=O)[O-])cc3)c(-c3ccc(Cl)cc3)n2)cc1,109% (inactive)
5,CNC(=O)c1cc(Oc2ccc3nc(NC(=O)c4cccc(C(F)(F)F)c4)sc3c2)ccn1,143% (inactive)
6,O=C1NC(=O)/C(=C/c2ccc(OCc3cc4ccccc4nc3Cl)cc2)S1,100% (inactive)
7,COc1cc2oc(-c3cccc(NC(=O)c4cc(NC(=O)[C@H](C)NC(=O)OC(C)(C)C)ccc4C)c3)cc(=O)c2c(OC)c1OC,62.6% (inactive)
8,COc1ccc(C(=O)/C=C/c2ccc(OCc3ccc(Cl)cc3)c(OC)c2)cc1OC,4.56% (active)
9,O=C(CCCCCCN1CC(=O)N2[C@@H](c3cccc(Cl)c3)c3[nH]c4ccccc4c3C[C@H]2C1=O)NO,8.21% (active)
10,O=C(CCCCCCNC(=O)C(O)(O)C(F)(F)F)Nc1nc2ccccc2s1,11.3% (inactive)
11,CC(=O)O[C@@H]1C(=O)N(c2cnccn2)[C@H]1c1ccccc1[N+](=O)[O-],-30.4% (active)
12,CS(=O)(=O)c1nccc(-c2c(-c3cccc(OCc4ccc(Cl)c(C(F)(F)F)c4)c3)nc3sccn23)n1,12.5% (inactive)
13,O=C(/C=C/c1ccc(F)cc1)c1ccc(O)cc1,81.9% (inactive)
14,Nc1nc(-c2cccc([N+](=O)[O-])c2)c(N=Nc2ccc(Br)cc2)s1,100% (inactive)
15,CCOC(=O)c1c(Nc2ccccc2)nn2c(N)c(C#N)c(-c3ccccc3)nc12,70.9% (inactive)
16,COc1cc(-c2nc(SCc3ccc(C)cc3)[nH]c(=O)c2C#N)ccc1OCc1ccccc1,137% (inactive)
17,NC(N)=Nc1ccc(Oc2cccc(Nc3ccc(Br)c(C(F)(F)F)c3)c2)cn1,-62.9% (active)
18,CS(=O)(=O)Nc1ccc(-c2nn(-c3ccc(S(C)(=O)=O)cc3)cc2/C=C/C(=O)c2ccc(NC(=O)CO[N+](=O)[O-])cc2)cc1,107% (inactive)
19,C=C(C)[C@@H]1CC[C@]2(C(=O)NC3CCCCC3)CC[C@]3(C)[C@H](CC[C@@H]4[C@@]5(C)CC[C@H](N)C(C)(C)[C@@H]5CC[C@]43C)[C@@H]12,74.5% (inactive)
20,COC(=O)c1ccc(NC2=C(Cl)C(=O)C(C)=C(C)C2=O)cc1,41.3% (inactive)

# From PubChem BioAssay (NCI)
